Test results as given in PubChem BioAssay AID1745850 (National Center for Advancing Translational Sciences (NCATS), 2022).
The whole screen tested about 2,100 compounds, of which about 260 (12%) were called active. Roughly 58% stayed inconclusive and do not appear here. This is one part of the list. Unmarked numbers belong to inactive results. Calls follow the shape of the dose curve; as a rule, active = well fitted cell-killing curve with a large enough effect; inconclusive = small, poorly fitted or top-dose-only effect, or effect the other way; inactive = flat fitted curve, though single readings scatter.

experiment: Viability Counterscreen for Confirmatory qHTS for Inhibitors of ATXN expression; conditions: HEK-293 ATXN2-luc cells viability, CellTiter-Fluor, 24 h; activity change, negative = cytotoxicity: at the top concentration; also: nearly all actives have a fitted effect of over 50% in size
Procedure, shortened: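 Cells with an ATXN2-luciferase reporter were dosed in a dilution series for 24 h at 37 degrees C. Viability was read first with Gly-Phe-AFC at 25 uM final (fluorescence, ex 405/em 540), then SteadyGlo luminescence. Medium-only wells defined 100% inhibition.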
Potency is read from the fitted curve at half-maximal effect.

Structure (SMILES) | activity change, negative = cytotoxicity | Potency
CSCC[C@H](NC(=O)OC(C)(C)C)C(=O)N/N=C/c1cccc2cccnc12 | -27.5% [at 57.5 µM] | 
CCN(CC)CCC(=O)Nc1cccc2c1C(=O)c1ccccc1C2=O |  | 3.16 µM (active)
Cc1cc(C)n(CCC(=O)N/N=C/c2ccc(O)cc2O)n1 | -14.6% | 
CCCc1cc(C(=O)Nc2ccc(C(=O)c3ccc(C)cc3)cc2)n(C)n1 | -29% | 
COc1cc(C#Cc2c(-c3cncn3C)n(C)c3ccc(-c4cnc(OC)nc4)cc23)cc(OC)c1 | -4.58% | 
CCOc1cc(/C=N/Nc2cc(C)nc(-n3nc(C)cc3C)n2)ccc1O |  | 3.98 µM (active)
COC(=O)COc1ccc(-c2nccc(-c3ccccn3)n2)cc1 | 0.594% | 
COc1ccc(/C=C2/CSC/C(=C/c3ccc(OC)c(OC)c3)C2=O)cc1OC |  | 11.2 µM (active)
COC(=O)c1ccc(N2CCOCC2)c(NC(=O)Nc2cccc(OC)c2)c1 | -8.48% | 
COc1ccc(/C=C/C(=O)c2ccc([N+](=O)[O-])o2)cc1OC |  | 8.91 µM (active)
Cn1c(SCC(=O)N/N=C/c2ccc([N+](=O)[O-])s2)nnc1-c1ccccc1 |  | 22.4 µM (active)
Cc1cnc(NC(=O)C2CC(=O)N(c3cccc(Cl)c3)C2)s1 (stereo not given) | -21% | 
O=C(Nc1cccc(S(=O)(=O)N2CCOCC2)c1)c1ccc2c(=O)n3c(nc2c1)CCCCC3 | -27.9% | 
CCOc1cc(C=C(C(=O)OC)C(=O)OC)ccc1OCc1ccc([N+](=O)[O-])cc1 |  | 28.2 µM (active)
O=C(CN1c2cccc3cccc(c23)S1(=O)=O)NCc1ccc(Cl)cc1 | 10.1% | 
OC(c1ccc(Cl)cc1)c1ncc(-c2cccc(C(F)(F)F)c2)[nH]1 (stereo not given) | 2.6% | 
CCc1nnc(NC(=O)c2ccc(S(=O)(=O)N(C)c3ccccc3)cc2)o1 | -10.3% | 
Cc1csc2c(N3CCN(C(=O)Nc4ccc(Cl)c(Cl)c4)CC3)ncnc12 | -12.7% | 
Cc1cc(C)c(S(=O)(=O)/N=C2\C=C(Nc3ccc(C(=O)O)cc3)C(=O)c3ccccc32)c(C)c1 |  | 3.16 µM (active)
COc1ccc(C)cc1Nc1nc(C)nc2sc(C)cc12 | -13.3% | 
O=C(CSc1nnc(-c2ccccc2)o1)Nc1ccccc1F | -3.09% | 
COc1ccc(Nc2oc(COc3ccccc3OC)nc2C#N)cc1 | 0.396% | 
O=C(Nc1ccc(F)cc1)c1sccc1SCc1cccc(C(F)(F)F)c1 | -26.1% [at 57.5 µM] | 
Cc1cc(Oc2ccc(Cl)cc2)nc(-c2ccccn2)n1 | -12.9% [at 57.5 µM] | 
COc1cc(Br)cc(/C=N/NC(=O)Cc2ccccc2)c1O | -0.334% | 

Structure (SMILES) | activity change, negative = cytotoxicity | Potency
CCc1cc(-c2[nH]ncc2-c2ccc(OC)cc2)c(O)cc1O | -9.53% | 
C/C(=N\NC(=O)CN1CCCCC1)c1ccccc1O | -9.43% | 
Cc1cc(C)nc(/N=C(\N)Nc2ccc(C(C)C)cc2)n1 | -22.8% | 
Cc1cc(Nc2cccc([N+](=O)[O-])c2)n2c(nc3ccccc32)c1C#N |  | 5.01 µM (active)
CCOc1cc(/C=C2\SC(=N)N(c3nccs3)C2=O)ccc1OCCN1CCOCC1 |  | 25.1 µM (active)
CCn1c(C)nc2cc(C(=O)N/N=C/c3cccc(OC)c3O)ccc21 | -17.1% | 
CCN(c1ccccc1)S(=O)(=O)c1ccc(C(=O)N(CCCN(C)C)c2nc3c(C)cccc3s2)cc1 |  | 20 µM (active)
NC(=O)CC(NC(=O)Cc1ccc(Br)cc1)c1ccc(NC2CCCC2)c([N+](=O)[O-])c1 (stereo not given) | -17.4% | 
N#Cc1cc2cc3c(cc2nc1SCC(=O)N1CCOCC1)OCCO3 | -8.91% | 
Cn1nccc1C(=O)N1CCCC(C(=O)c2cccc3ccccc23)C1 (stereo not given) | -20.1% [at 57.5 µM] | 
COc1ccc(/C=C/C(=O)Nc2cccc(S(=O)(=O)N3CCCC3)c2)cc1OC | -3.83% | 
Cc1nn(-c2ccccn2)c2c1C(=O)CC(C)(C)C2N=[N+]=[N-] (stereo not given) | -2.41% | 
C=CCOc1ccc(CNc2ccc3[nH]c(=O)[nH]c3c2)cc1OC | -14.9% [at 57.5 µM] | 
COCC(C)n1c(C)cc(C(=O)COC(=O)c2cccn2C)c1C (stereo not given) | 4.04% | 
Cc1ccc(S(=O)(=O)c2cc3cc(Br)ccc3oc2=O)cc1 | -3.3% [at 57.5 µM] | 
Cc1cc(C)cc(NC(=O)CSc2nc3[nH]ncc3c(=O)[nH]2)c1 | -5.78% | 
C/C(=N\NC(=O)C12CCC(C)(C(=O)O1)C2(C)C)c1ccccc1O (stereo not given) | -16.2% | 
Cc1cccc(NC(c2ccc(C)s2)c2ccc3ccc(C)nc3c2O)n1 (stereo not given) |  | 25.1 µM (active)
CCCC(=O)NC(c1ccc(C(C)C)cc1)c1ccc2cccnc2c1O (stereo not given) | -8.49% | 
Cc1ccc(S(=O)(=O)c2nc(NCc3ccc4c(c3)OCO4)sc2Cl)cc1 | -19.2% [at 57.5 µM] | 
CC1CC(C)CN(CCCNC(=O)c2cc3c(s2)-c2ccccc2OC3)C1 (stereo not given) | -15.7% | 
CCCCCn1c(=N)n(CC(O)COc2ccccc2OC)c2ccccc21 (stereo not given) |  | 3.98 µM (active)
Cc1ccccc1C(=O)/C(C#N)=N/Nc1c(C)n(C)n(-c2ccccc2)c1=O |  | 10 µM (active)
COc1cc(CNCc2ccncc2)cc(Br)c1OCc1ccccc1F | -7.84% | 
CC(C)Cn1c(/C=N/Nc2nc3ccccc3[nH]2)nc2ccccc21 |  | 11.2 µM (active)
